These entries were drawn from the full list.
aSyn 5UTR act = Activators working through SNCA 5'UTR binding (MLPCN) | alpha-synuclein 5'UTR reporter, activators screen | activity score, % (tested at 7.5 µM), hits read low | actives 7.1% (n = 300,000) | AID 1814; in the data active means activity score below about -60%
Large screens that a line does not name were inactive.

Cc1noc(C)c1COc1ccc(C(=O)Nc2ncccc2O)cc1	aSyn 5UTR act -67
Fc1c(F)c(F)c(N/N=C/c2c[nH]c3ccccc23)c(F)c1F	aSyn 5UTR act -103
C(=C\c1cc(/C=C/c2ccccc2)ncn1)/c1ccccc1	aSyn 5UTR act -144.9
CC1CCN(c2oc(-c3ccccc3Cl)nc2C#N)CC1	aSyn 5UTR act -144
COc1ccc(-c2nsc3c(N4CCCCC4C)ncnc23)cc1 (configuration not stated)	none
CCOC(=O)c1snc(C(=O)NC2CCCCC2)c1N	aSyn 5UTR act -150.3
COc1ccccc1Nc1nc(-c2sc(NC(=O)c3cccc(Cl)c3)nc2C)cs1	aSyn 5UTR act -85.5
CC(C)CCNc1nnnc2c1sc1nc(N3CCOCC3)c3c(c12)CC(C)(C)SC3	none
Oc1ccccc1-c1nnc(COc2ccc(Cl)cc2Cl)o1	aSyn 5UTR act -170.1
C=C(C)C1CC=C(C)/C(=N/NC(=O)c2ccoc2C)C1 (configuration not stated)	aSyn 5UTR act -150
O=C(Nc1ccc2cn[nH]c2c1)c1ccccc1F	aSyn 5UTR act -224
COc1ccc(NC(=O)c2cc3ccccc3[nH]2)cc1	aSyn 5UTR act -228
Cc1c(OCC(=O)OC(C)(C)C)ccc2c3c(c(=O)oc12)CCC3	aSyn 5UTR act -62
O=C(c1cc(-c2ccc(Cl)c(Cl)c2)on1)N1CCCCCC1	aSyn 5UTR act -198
COC(=O)c1ccc(CSc2nc3ccccc3s2)o1	aSyn 5UTR act -83
Cc1cc(NC(=O)CSc2nc3c(cc2C#N)CCCC3)no1	aSyn 5UTR act -74
O=C(COC(=O)c1cc(=O)[nH]c2ccccc12)Nc1nc(-c2ccccc2)cs1	aSyn 5UTR act -73
CCOc1cccc(C(=O)Nc2cccc(-c3nnc(-c4ccccc4)o3)c2)c1	aSyn 5UTR act -77
CCOc1ccc(N/C=C/C(=O)c2ccc(C)cc2)c([N+](=O)[O-])c1	aSyn 5UTR act -198
Cc1ccc(NC(=O)c2ccc3nccnc3c2)c(C)c1	aSyn 5UTR act -102
COc1ccc(CNC(=O)CSCc2ccccc2Cl)cc1	aSyn 5UTR act -62
Cc1ccc2c(c1)COc1c3ccc(C(=O)N4CCCCC4)cc3nn1-2	aSyn 5UTR act -108
Cc1c(Cl)cccc1NC(=O)c1cc(C2CC2)on1	aSyn 5UTR act -207.1
COc1cccc(-c2nc(=S)c3c(o2)CCCC3)c1	aSyn 5UTR act -117.8
COc1ccc(-c2c(C)nc3c(-c4ccc(F)cc4)cnn3c2N)cc1	aSyn 5UTR act -142.9
CCOC(=O)/C(C#N)=C/c1c(N2CCN(c3ccccc3)CC2)nc2ccccn2c1=O	aSyn 5UTR act -62
Cc1ccc2oc(-c3cccc(NC(=O)c4ccc(Br)o4)c3)nc2c1	aSyn 5UTR act -93.7
CCC[C@H](CN[C@@H](CNC)[C@H](C)CC)NCCc1cc(C(F)(F)F)cc(C(F)(F)F)c1	none
C=CCNc1nc(N)c([N+](=O)[O-])c(N2CCCCCC2)n1	none
O=C(Cc1cccs1)NCc1ccc(Cl)cc1Cl	aSyn 5UTR act -155.4
O=C(CCCc1ccccc1)Nc1ccccc1[N+](=O)[O-]	aSyn 5UTR act -112
NNc1nc2c(-c3ccc(F)cc3)nnn2c2ccccc12	aSyn 5UTR act -140.9
CCOC(=O)N/N=C\c1ccccc1OC/C=C/c1ccccc1	aSyn 5UTR act -95
COc1ccc(CCC(=O)N2CCc3ccccc32)cc1	aSyn 5UTR act -90.5
CN(C)S(=O)(=O)c1ccc(C(=O)NCCOc2ccc(F)cc2)cc1	aSyn 5UTR act -99
COc1cc(/C=c2\sc3n(c2=O)CCCN=3)ccc1O	aSyn 5UTR act -102
COc1cc(/C=N/Nc2ccc3ccccc3c2)ccc1OC(=O)c1ccco1	aSyn 5UTR act -76
Cc1ccc(NC(=S)c2nc3ccccc3[nH]2)c(C)c1	aSyn 5UTR act -116
Cc1nc(NC(=O)c2ccco2)sc1-c1csc(Nc2ccc(Cl)cc2)n1	aSyn 5UTR act -70
CC(=O)Nc1ccc(-c2csc(Nc3ccccn3)n2)cc1	aSyn 5UTR act -161
O=C(OCc1ccc(C(=O)c2ccccc2)cc1)c1cccc(-c2nnc(-c3ccccc3)o2)c1	aSyn 5UTR act -80
CCOc1ncccc1C(=O)OCC(=O)c1cc(C)n(Cc2ccco2)c1C	aSyn 5UTR act -115
Cc1ccc(OCC(=O)N/N=C\c2cn(Cc3ccccc3)c3ccccc23)cc1C	none
O=c1c(-c2ccccc2)c[nH]n1-c1cccc([N+](=O)[O-])c1	aSyn 5UTR act -87
NS(=O)(=O)c1cc(C(=O)Nc2ccc3c(c2)CCC3)ccc1Cl	aSyn 5UTR act -153
O=C(NC(=S)Nc1ccc(F)cc1)C1CCCCC1	aSyn 5UTR act -63
COc1cccc(N(C(=O)c2cccs2)c2nc3ccccc3s2)c1	aSyn 5UTR act -154.3
CCCN(CCC)CCCNC(=O)c1cc2c(=O)n(CC)c3ccccc3c2s1	aSyn 5UTR act -300
Cc1nc2cc(NC(=O)CCS(=O)(=O)c3ccccc3)ccc2s1	aSyn 5UTR act -172
c1ccc(OCc2nc(-c3cccs3)no2)cc1	aSyn 5UTR act -173
O=C(Nc1ccccc1Br)c1ccc(N2CCCC2=O)cc1	aSyn 5UTR act -124
O=[N+]([O-])c1ccc(/C=N/n2cnc3ccccc32)s1	none
Cc1oc2c(c1C(=O)c1ccc(Cl)cc1)C(=O)C(=O)c1ccccc1-2	aSyn 5UTR act -87
Cc1ccc(/C=C2\SC(=S)N(CCCC(=O)NNC(=O)c3ccccc3O)C2=O)cc1	none
CCN=C1S/C(=C\c2ccc(-c3cccc(C(=O)O)c3)o2)C(=O)N1CC	aSyn 5UTR act -69.3
Cc1ccc(NC(=S)NC(=O)C2CCC2)cc1C	aSyn 5UTR act -95
N/C(=N\c1nc2ccccc2o1)NC(=O)c1ccccc1Br	aSyn 5UTR act -184
O=[N+]([O-])c1cc(Cl)cc2c1nc(NCCO)c1ccccc12	aSyn 5UTR act -206.7
O=c1cc(-c2ccc3c(c2)OCCO3)oc2ccc(Cl)cc12	aSyn 5UTR act -149
O=C(Nc1ncc([N+](=O)[O-])s1)c1ccco1	aSyn 5UTR act -98.1
Cc1ccnc(N/N=C/c2ccccc2)n1	aSyn 5UTR act -89.6
CCN(CC)S(=O)(=O)c1cccc(C(=O)N[C@H](C(=O)Nc2nc3ccc(F)cc3s2)C(C)C)c1	aSyn 5UTR act -82.8
COc1ccc(/C=C2\SC(=O)N(CCNC(=O)Cc3coc4cc(OC)ccc34)C2=O)cc1	aSyn 5UTR act -70.5
Cc1ccc(C(=O)NCCc2ccncc2)cc1	aSyn 5UTR act -113.8
CCC(=O)N1CCN(c2nc3ccccc3s2)CC1	aSyn 5UTR act -105
CCc1ccc(CN(C)C(=O)c2cc(COc3ccc(OC)cc3Cl)on2)nc1	aSyn 5UTR act -170
Cc1cc2oc(C(=O)Nc3c(C)n(C)n(-c4ccccc4)c3=O)c(C)c2cc1C	aSyn 5UTR act -63.5
O=C(NCC1COc2ccccc2O1)c1cccs1 (configuration not stated)	aSyn 5UTR act -64.4
Cc1cc(NC(=O)COc2cccc(Oc3ccccc3)c2)no1	aSyn 5UTR act -122
Cc1c(C(=O)Nc2cccc3cccnc23)oc2ccccc12	aSyn 5UTR act -118
COc1ccc(C(=O)N=c2sc3c(C)ccc(OC)c3n2C)cc1	aSyn 5UTR act -115
c1ccc2c(c1)Cn1nc(Cc3nc4c(s3)CCCC4)nc1-2	aSyn 5UTR act -79
Cn1c(CNc2ccccc2)nc2ccccc21	aSyn 5UTR act -113
CN1CCN(C(=O)c2cc(-c3ccccc3)on2)CC1	aSyn 5UTR act -80.2
Cc1ccc2sc(-c3ccc(NC(=O)/C=C\C(=O)O)cc3)nc2c1	aSyn 5UTR act -95.9
Cn1nccc1C(=O)OCC(=O)Nc1nc(-c2ccccc2)cs1	aSyn 5UTR act -126
O=C(Nc1ccc(Cl)cn1)Nc1ccccc1F	aSyn 5UTR act -153
Cc1cc(NC(=O)c2ccco2)ccc1-n1cnnn1	aSyn 5UTR act -76.7
Cn1sc(NC(=O)c2ccc(Cl)cc2)nc1=O	aSyn 5UTR act -115.1

Source: PubChem BioAssay
